Measured values: PubChem BioAssay (NCATS)
Records with an inconclusive call do not appear. Entries that show only a call come without a potency. Active and inactive are the calls of the source. The call rests on the fitted dose curve; in most records, active means well fitted curve in the direction sought with a large enough effect; inconclusive means small, poorly fitted or top-dose-only effect, or another doubt; inactive means no such curve, though single readings can be large; an effect the other way counts as inactive or inconclusive.

How the values were obtained:
[1] = target: Aldehyde dehydrogenase, mitochondrial (Homo sapiens) (UniProt P05091); assay: qHTS for Inhibitors of the Aldehyde Dehydrogenase Family (ALDH2) Primary screen (AID 2061308); further: nearly all actives have a fitted effect of over 55% in size
[2] = target: Retinaldehyde dehydrogenase 3 (Homo sapiens) (UniProt P47895); assay: qHTS for Inhibitors of the Aldehyde Dehydrogenase Family (ALDH1A3) Primary screen (AID 2061315)

| SMILES | Potency [1] | Potency [2] |
| --- | --- | --- |
| OCc1ccc(-c2ccc3ncnc(NCc4ncc[nH]4)c3c2)o1 | inactive | inactive |
| O=C1NC(=O)/C(=C/c2cccn2-c2ccc(P(=O)(O)O)cc2)N1 | inactive | inactive |
| CC(=O)Nc1sc2c(c1-c1nc3ccccc3s1)CCNC2 | inactive | inactive |
| Cc1nc(NCc2ccccc2)c2nc(-c3ccccc3)n(C3CCN(Cc4ccccc4)C3)c2n1 (configuration not stated) | inactive | inactive |
| COc1cccc2nc3sc(Nc4ccc5c(c4)CCC5)nn3c(=O)c12 | inactive | inactive |
| CN(CC1CCCO1)c1ncnc2ccc(-c3ccc4c(c3)OCO4)cc12 (configuration not stated) | inactive | inactive |
| CCCn1c(-c2ccc(F)cc2)nc2c(N3CCN(CCC(=O)OCC)CC3)nc(C)nc21 | inactive | inactive |
| O=C(NCc1ccc(Cl)c(Cl)c1)Nc1nnc(-c2ccncc2)s1 | inactive | inactive |
| Cc1ccc(S(=O)(=O)Nc2cccc(C(=O)Nc3nc(-c4ccccc4)cs3)c2)cc1 | inactive | inactive |
| O=C(Nc1ccc(Cl)nc1)Nc1nnc(-c2ccncc2)s1 | inactive | inactive |
| C=C1C(=O)O[C@@H]2[C@H]1CC[C@H](C)[C@]1(CCC(=O)O1)C2(C)O (some centres not stated) | inactive | inactive |
| CNc1nnc(-c2cccc3ccccc23)s1 | inactive | inactive |
| Cc1nc(NCc2ccccc2)c2nc(-c3ccccc3)n(CC3CCN(C)CC3)c2n1 | inactive | inactive |
| Cc1ccc(S(=O)(=O)Nc2cnccc2C(=O)Nc2ccc(S(=O)(=O)Nc3nccs3)cc2)cc1 | inactive | inactive |
| O=C(CSc1nnc(-c2cccc(S(=O)(=O)N3CCCC3)c2)n1-c1ccccc1)Nc1ccc(C(=O)O)cc1 | inactive | inactive |
| Cc1ccc(-c2cc(C(=O)Nc3ccc(-n4cccn4)cc3)c3ccccc3n2)cc1C | inactive | inactive |
| Cc1ccc(Nc2nc(-c3ccncc3)nc3ccccc23)cc1F | inactive | inactive |
| CCC(C)N(C)C(=O)Cn1nc(-c2ccc(C)cc2)ccc1=O (configuration not stated) | inactive | inactive |
| CC1CCC2C(C)(C)C(O)CCC2(C)C12Cc1c(O)cc3c(c1O2)CN(C(CCCN=C(N)N)C(=O)O)C3=O (configuration not stated) | inactive | inactive |
| Cc1cnc(-c2ccccc2C(F)F)nc1NCC1CN(c2cnccn2)C1 | inactive | inactive |
| Cn1nnnc1Sc1ncnc2scc(-c3ccccc3Br)c12 | inactive | inactive |
| O=C(Nc1ccc(-c2nc3ccccc3[nH]2)cc1)Nc1ccc2c(c1)CCCO2 | inactive | inactive |

| SMILES | Potency [1] | Potency [2] |
| --- | --- | --- |
| Cc1sc(NC(=O)Cc2ccc3c(c2)OCO3)nc1-c1ccc2c(c1)CCN2C(=O)c1ccccc1F | inactive | inactive |
| CCCn1c(C)nc2c(NCCN(C(C)C)C(C)C)nc(C)nc21 | inactive | inactive |
| NC(=O)c1c(-c2ccccc2)no[n+]1[O-] | inactive | inactive |
| O=C1CCc2cc(S(=O)(=O)Nc3ccc(Cl)cc3)ccc2N1 | inactive | inactive |
| O=S(=O)(c1ccccc1)N1CCN(c2nccc(-c3cccs3)n2)CC1 | inactive | inactive |
| O=C1CCCC2=C1C(c1[nH]ncc1Cl)N=C(Nc1nc3cccc(Cl)c3o1)N2 (configuration not stated) | inactive | inactive |
| O=S1(=O)N=C(Oc2ccc(-c3ccccc3)cc2)c2ccccc21 | inactive | inactive |
| COc1cc(-c2ccc3ncnc(NCc4nc(C)cs4)c3c2)cc(OC)c1OC | inactive | inactive |
| O=C(Nc1ccc2ccccc2c1)Nc1nnc(-c2ccc(F)cc2)s1 | inactive | inactive |
| CC(=O)Nc1sc2c(c1-c1nc3ccccc3s1)CCN(C)C2 | inactive | inactive |
| N#CC1=C(Nc2nc3ccccc3o2)OC2=C(C(=O)CCC2)C1c1[nH]ncc1Cl (configuration not stated) | inactive | inactive |
| Cc1cc(N[S+](=O)([O-])c2ccc(NC(=O)Cc3ccc(F)c(C(F)(F)F)c3)cc2)no1 | inactive | inactive |
| c1cncc(CNc2ncnc3ccc(-c4ccc5c(c4)OCCO5)cc23)c1 | inactive | inactive |
| CC(NCc1ccc2c(c1)nc(NC(=O)c1ccc(-c3cn[nH]c3)s1)n2CC(C)(C)O)C(C)(C)C (configuration not stated) | inactive | inactive |
| O=S(=O)(NCc1ccccc1)c1ccc(O)c2ncccc12 | inactive | inactive |
| Cc1cc(N[S+](=O)([O-])c2cc3c(cc2F)NC(=O)CC3)ccc1Br | inactive | inactive |
| COc1ccc(Nc2nn3c(=O)c4ccccc4nc3s2)cc1 | inactive | inactive |
| Cc1cc(C)nc(NC(=S)N2CCN(c3ccncc3)CC2)c1 | inactive | inactive |
| Cc1ccc(OCCn2c(CCNC(=O)COc3ccccc3Br)nc3ccccc32)cc1 | inactive | inactive |
| Clc1ccccc1-c1nc(NCc2ccc(-c3cccnc3)cc2)c2ccccc2n1 | inactive | inactive |
| CSc1ccc(-c2cncc(NC(=O)c3cccs3)c2)cc1 | inactive | inactive |
| O=C(Nc1ccc(-c2nc3ccccc3[nH]2)cc1)c1ccc(Cl)c(Cl)c1 | inactive | inactive |

| SMILES | Potency [1] | Potency [2] |
| --- | --- | --- |
| CC(C)(C)OC(=O)Nc1ncnc2c1C(c1ccccc1)c1c(ccc3ccccc13)O2 (configuration not stated) | inactive | inactive |
| Fc1cc(Nc2nc(-c3ccncc3)nc3ccccc23)ccc1-c1cn[nH]c1 | inactive | inactive |
| Cc1cc2c(s1)c1cnn(Cc3c(F)cccc3F)c(=O)c1n2C | inactive | inactive |
| COc1ccc(OC)c(-c2nnc(NC(=O)Nc3ccc4ccccc4c3)s2)c1 | inactive | inactive |
| Cc1ccc(OCCCn2c(CCNC(=O)C3CCCCC3)nc3ccccc32)cc1 | inactive | inactive |
| CCC(C)C(=O)Oc1cc(C)ccc1C1(COC(=O)C(C)C)CO1 (configuration not stated) | inactive | inactive |
| Cc1ccc(NS(=O)(=O)c2ccc3[nH]c(=O)[nH]c3c2)cc1C | inactive | inactive |
| Cc1ccc(OCCn2c(CCNC(=O)Cc3ccccc3)nc3ccccc32)cc1 | inactive | inactive |
| O=C1c2ccccc2C(=O)N1Cc1ccccc1 | inactive | inactive |
| COc1cc(/C=C/CO)cc(OC)c1O[C@@H]1O[C@H](CO[C@@H]2O[C@H](CO)[C@@H](O)[C@H](O)[C@H]2O)[C@@H](O)[C@H](O)[C@H]1O | inactive | inactive |
| N#Cc1cc(NC(=O)Nc2nnc(-c3ccncc3)s2)ccc1Cl | inactive | inactive |
| c1nc(N2CCCCC2)c2cc(-c3ccc4c(c3)OCO4)ccc2n1 | inactive | inactive |
| COc1ccnc(NC(=S)N2CCN(c3ncc(C(F)(F)F)cc3Cl)CC2)c1 | inactive | inactive |
| N#CN1CCC(NS(=O)(=O)c2ccc(C(F)(F)F)cc2)C1 (configuration not stated) | inactive | inactive |
| O=c1c2[nH]c3cc(Br)sc3c2cnn1Cc1ccccc1F | inactive | inactive |
| N#Cc1cnc(NS(=O)(=O)c2ccc(NC(=O)Cc3ccc(F)c(Cl)c3)cc2)s1 | inactive | inactive |
| O=C(Nc1ccc(-c2nc3ccccc3[nH]2)cc1)c1ccc2ncccc2c1 | inactive | inactive |
| O=C(Nc1ccc(-c2nc3ccccc3[nH]2)cc1)c1ccc(Oc2ccccc2)cc1 | inactive | inactive |
| COc1ccc(S(=O)(=O)Nc2ccc(C)c(C)c2)cc1 | inactive | inactive |
| C=C(C)C(=O)OC1CC2(C)OC(=CC2=O)C(=C)CC2OC(=O)C(COC)C12 (configuration not stated) | inactive | inactive |
| CCOC(=O)C1CCN(C(=O)C(C)(C)NC(=O)Nc2ccc([N+](=O)[O-])cc2)CC1 | inactive | inactive |
| CC1(C)CC[C@]2(C(=O)OC3OC(CO)C(O)C(O)C3O)CC[C@]3(C)C(=CCC4[C@@]5(C)CC[C@H](OC6OC(C(=O)O)C(O)C(O)C6O)C(CO)(CO)C5CC[C@]43C)[C@@H]2C1 (some centres not stated) | inactive | inactive |

| SMILES | Potency [1] | Potency [2] |
| --- | --- | --- |
| O=S(=O)(c1ccc2c(c1)OCCO2)N1CCN(S(=O)(=O)c2cc(F)c(Br)cc2F)CC1 | inactive | inactive |
| O=C1CCCC2=C1C(c1[nH]ncc1Cl)NC(=NCc1ccco1)N2 (configuration not stated) | inactive | inactive |
| FC(F)(F)c1ccccc1-c1nc(NCc2ccc(Br)cc2)c2ccccc2n1 | inactive | inactive |
| CC(C)(C)OC(=O)Cc1nnc(-c2cc3ccccc3[nH]2)s1 | inactive | inactive |
| O=C(COC(=O)CNC(=O)c1ccccc1)Nc1ccccc1Cl | inactive | inactive |
| CC(=O)CC(=O)Nc1ccc(Cl)c(C(F)(F)F)c1 | inactive | inactive |
| C=C1C(=O)OC2CC3(C)C(CC12)C(C)=CC(O)C3OC(C)=O (configuration not stated) | inactive | inactive |
| COCOC1CCC(C(=O)Nc2ccc([S+](=O)([O-])Nc3nccs3)cc2)CC1 (configuration not stated) | inactive | inactive |
| Cc1ccc(S(=O)(=O)Nc2cnccc2C(=O)Nc2ccccc2)cc1 | inactive | inactive |
| O=C(Cc1ccc(Cl)c(Cl)c1)Nc1ccc([S+](=O)([O-])Nc2cccc([N+](=O)[O-])c2)cc1 | inactive | inactive |
| Cc1cc(C)c(C)c(S(=O)(=O)N2CCN(S(=O)(=O)c3ccc4c(c3)OCCO4)CC2)c1C | inactive | inactive |
| CC1=C(C(=O)Nc2nc3ccccc3s2)C(c2[nH]ncc2Cl)N=C(Nc2nc3ccccc3o2)N1 (configuration not stated) | inactive | inactive |
| CC(C)c1cccc(C(C)C)c1NC(=O)Nc1ccc(Sc2ccc([N+](=O)[O-])cc2)cc1 | inactive | inactive |
| O=[S+]([O-])(Nc1nccs1)c1ccc(NCc2ccc(Cl)c(Cl)c2)cc1 | inactive | inactive |
| COc1ccccc1NC(=O)C(OC(=O)CNC(=O)c1ccccc1)c1ccccc1 (configuration not stated) | inactive | inactive |
| COc1ccc(C2=Nn3c(nnc3-c3ccccc3Cl)SC2)cc1O[C@H]1CCOC1 | inactive | inactive |
| Cc1cc(-c2nnc3n2CCCCC3)c(C)n1-c1ccccc1 | inactive | inactive |
| COC(=O)c1nc(Nc2cc(F)cc(F)c2)nc(NC2CCCC2)n1 | inactive | inactive |
| CCOC(=O)c1c(/C=N/Nc2ccccc2)c2sc(C)cc2n1C | inactive | inactive |
| COC(=O)c1cc2c(s1)c1cnn(Cc3ccccc3F)c(=O)c1n2C | inactive | inactive |
